# Experimental data from ChEMBL document CHEMBL3988442, “University of Dundee, Small-Polar-MMV Screening Library” (2021).
# The whole screen tested about 48,000 compounds, of which about 13,000 (27%) showed an effect of 50% or more. The list shows a part of the results.
# Test system: Wolbachia pipientis
# Assay: Anti-Wolbachia Cell-Based Screen
# Type: functional
# Set-up: scale not given: in the data most compounds retested in dose-response had high values
# Settings: 5 µM
row,Structure (SMILES),Percent Effect [%]
1,CC(=O)NCC[C@H]1CC(C)(C)Oc2ccccc21,133.5
2,CSCC(C)(O)CNC(=O)c1ccc(Br)cc1C (configuration not stated),6.824
3,CCOCCC(=O)NCC(C)c1ccsc1 (configuration not stated),1.929
4,CNc1cc(N2CCCC2CNCc2ccc(Cl)o2)ncn1 (configuration not stated),6.692
5,Cc1ccccc1OCCCNC(=O)C1(C)CC(=O)N2C=CC=CC2=N1 (configuration not stated),112.8
6,Cc1ccc(C)c(-n2ncc(C(=O)NCC3COC(C)(C)O3)c2N)c1 (configuration not stated),185.5
7,Cc1nc(C)n(CC2CCCN2Cc2cnc(C)s2)n1 (configuration not stated),-0.1768
8,Cc1nn(C)c(Cl)c1C1CCCN1C(=O)c1cc(C2CC2)on1 (configuration not stated),102.8
9,Cc1noc(C)c1CN1CC[C@H](OCC2CC2)[C@@H](Cc2ccccc2)C1,-6.774
10,CC(C)n1cc(S(=O)(=O)N2CCCCC2)cn1,6.255
11,CN1CCCC1c1ccc(C(=O)N2CCc3ccccc3C2)s1 (configuration not stated),10.54
12,Cc1nc(C2CCCN(C(=O)CCCn3ccnc3C)C2)no1 (configuration not stated),-5.463
13,CN(C)CCOc1ccccc1N1CCN(C(=O)C(C)(C)C#N)CC1,12.48
14,CCN1C(=O)[C@]2(CC[C@@H]3CN(S(=O)(=O)CC(C)C)C[C@@H]32)N=C1C,-19.96
15,CC1CCCN(Cc2c(C3CC3)[nH]c3ncccc23)C1 (configuration not stated),97.08
16,CN(C)c1ccccc1C(=O)N1C[C@@H](CN2CCC(O)CC2)[C@@H](CO)C1,-115.2
17,O=C(O)C(F)(F)F.O=C(c1ccoc1)N1CCO[C@]2(CCC[C@H]2COCc2cccnc2)C1,1.703
18,Cc1cnn(CCC(=O)N2CCN(c3ncccc3Cl)CC2)c1,8.116
19,CC(C)C(C(=O)NC1CCOCC1)n1cnc2cc(F)c(F)cc21 (configuration not stated),3.744
20,Cc1ccccc1[C@@H]1CN(CCOCCO)C[C@H]1C(=O)O,-28.11
21,CCc1nnsc1C(=O)NC1CCN(CCOc2ccc(Br)cc2)CC1,-5.495
22,O=C(CCC1CCCC1)NCc1nnc2ccccn12,1.32
23,Cc1ncc(CN(C)c2nc3c(cnn3C(C)(C)C)c(=O)[nH]2)s1,5.937
24,OC(CN1CCN(c2ncccn2)CC1)c1cccc(F)c1 (configuration not stated),-12.81
25,CCC(C(=O)NC1(COC)CCCC1)n1cccn1 (configuration not stated),10.41
26,Cc1cc(CNc2cc(Cl)ccc2OCCS(C)(=O)=O)no1,12.16

row,Structure (SMILES),Percent Effect [%]
1,CCN(Cc1noc(C)n1)C(=O)C(c1cccc(C)c1)N(C)C (configuration not stated),1.236
2,O=C(NC1CCCc2c1[nH]c1ccc(F)cc21)c1n[nH]c2c1CCC2 (configuration not stated),132.4
3,Cc1ccc(C(=O)N2CCn3cc(CN4CCCCC4)nc3C2)o1.O=C(O)C(F)(F)F,18.27
4,CCOc1ccc(CN(CCC#N)CCN2CCOCC2)cc1OC,119.9
5,CC(C)CN(Cc1ccccn1)Cc1ccccc1C(=O)O,-7.566
6,CCc1ncc2c(n1)CN(CC(=O)Nc1nnc(C)s1)CC2,-0.5205
7,O=C(O)CNC(=O)Cc1csc(-c2cccc(Cl)c2)n1,95.07
8,Nc1nc(CCC(=O)N2C[C@@H](CN3CCCC3)C[C@H](CO)C2)n[nH]1,-12.43
9,Cc1c(C(=O)NC2CCCOc3cc(Cl)ccc32)cnn1C (configuration not stated),96.08
10,O=C(c1cc(F)ccc1F)C1CCN(C(=O)c2cnccn2)CC1,120.4
11,Cc1noc([C@@H]2CCCN2C(=O)C2CCN(CC(N)=O)CC2)n1,1.357
12,O=C(NCc1cnc2n1CCN(CC1CC1)CC2)C1CCC1,16.9
13,CC(C)n1c2ccccc2c2c1cc(C(=O)NC1CC1)n2C(=O)N(C)C,111.7
14,Cc1cccc(COC[C@H]2CC[C@H]3[C@H](CCN3Cc3ccco3)O2)n1,105.2
15,CCCN1CCC(NC(=O)NCCc2nc(CC)c(C)s2)CC1,16.1
16,CCN(Cc1noc(C(C)(C)C)n1)Cc1ccc(C#N)cc1F,-6.556
17,Cc1nn(C)cc1S(=O)(=O)N(C)[C@@H]1CCC[C@@H](n2ccnc2)[C@@H]1O,94.74
18,Cc1ccc(CN2CCc3[nH]nc(C(=O)N4CCNC(=O)C4)c3C2)s1.O=C(O)C(F)(F)F,-6.156
19,CN1CCN(C[C@@H]2CN(C(=O)c3ccccc3C#N)C[C@@H]2CO)CC1,6.523
20,CC(=O)N1CCC2(CC1)CN(CC(C)C)CC21CCNC1=O.O=C(O)C(F)(F)F (configuration not stated),-42.64
21,Cc1nc(CNC(=O)NCC(O)c2cccc(Cl)c2)cs1 (configuration not stated),-14.28
22,CC(C)(C)c1ncc(CNCC2CCCN2c2cccnn2)s1 (configuration not stated),130.1
23,CN1CCN(c2cc(N3CCCC3CO)ncn2)Cc2ccccc21 (configuration not stated),10.62
24,Cc1nc(CNC(=O)NC2CC(C)(C)OC2(C)C)sc1C (configuration not stated),-0.2444
25,CC(=O)N1C[C@H](c2cc(O)nc(C)n2)[C@@H](c2ccccc2F)C1,117
26,NC(=O)CN1CCCN(C(=O)c2ccc(SC(F)F)cc2)CC1,104.9
